From PubChem
Gli-Sufu block: Gli-Sufu pathway antagonists, primary screen, luciferase luminescence, Sufu-KO-LIGHT cells, uHTS; Sufu-KO-LIGHT fibroblasts, Gli luciferase reporter luminescence; inhibition, % at 5 µM; actives 0.74% (n = 340,000);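 active = inhibition above about 55%, limit read from the data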
Mdm2 MdmX PPI: inhibitors of human Mdm2-MdmX association, primary screen, cell-based, luminescence, split luciferase, SaOS-2, uHTS; Protein Mdm4 (Homo sapiens) + E3 ubiquitin-protein ligase Mdm2 (Homo sapiens), …; SaOS-2 split-luciferase Mdm2/MdmX complementation; inhibition, % at 8 µM; actives 3% (n = 330,000); AID 485346, 2010;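 active = inhibition of at least 50% at 8 µM in the primary screen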
Beta cell apopt: inhibitors of cytokine-induced beta cell apoptosis, primary screen, luminescence; INS-1E cytokine-induced death, ATP luminescence, 48 h; percent of positive-control rescue, neutral wells zero; protection from apoptosis, % (no concentration beside the values); actives 0.8% (n = 300,000); AID 435005, 2010;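 active = Every replicate reaches about 75%, or at least half do and their mean reaches it too, limit read from the data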;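 note: higher means more ATP so stronger rescue from cytokine killing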
MPTP block: mitochondrial permeability transition pore inhibitors, primary screen, biochemical, isolated mouse mitochondria, absorbance. Ca2+ swelling absorbance, 30 min. actives 1.4% (n = 360,000). AID 602449, 2012. inhibition, % at 10 µM;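 active = inhibition of 50% or more, scaled per plate between neutral and stimulator controls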
CSC inhib: cancer stem cell viability inhibitors, primary screen, luminescence; AID 2717, 2010; inhibition, % at 7.5 µM; actives 1.1% (n = 300,000); cancer stem cell-like cells viability; in the data active = inhibition above about 75%; tested in HMLE shEcad cells
GRIN3A LBD mod: binders of NR3A ligand-binding domain, primary screen, biophysical, differential scanning fluorimetry, uHTS; Glutamate receptor ionotropic, NMDA 3A (GRIN3A) ligand-binding domain; NR3A LBD differential scanning fluorimetry, Tm shift; 0% = protein alone, 100% = glycine-bound protein; Tm shift relative to glycine control, % at 25 µM; actives 2.5% (n = 340,000); AID 1259313, 2017;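 active = melting temperature shift of at least 10% of the positive control shift, at one fixed dose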
Numbers stand for hits; i = inactive; nt = no result given. Sampled rows, rich in hits. Any-hit rate of the full collection: about 6.6%.

SMILES	Gli-Sufu block	Mdm2 MdmX PPI	Beta cell apopt	MPTP block	CSC inhib	GRIN3A LBD mod
COCCOC(=O)C1=C(C)NC(=O)NC1c1cccc2ccccc12 (stereo unspecified)	i	i	i	i	i	i
COc1cccc(/C=N/NC(=O)CSc2nnc(C)n2-c2ccccc2)c1O	i	i	i	i	77	i
O=C(/C=C/c1ccccc1)NC(NC(=S)Nc1cccc(O)c1)C(Cl)(Cl)Cl (stereo unspecified)	i	i	i	i	i	21
O=C(Nc1ccc(S(=O)(=O)Nc2ncccn2)cc1)C1=COCCO1	i	i	i	i	i	i
COc1ccc(Cl)cc1C(=O)Nc1ccc(NC(=O)c2ccco2)cc1	i	i	i	i	nt	17
CC1NC(=O)c2cccnc2-n2c1nc1cc(F)ccc1c2=O (stereo unspecified)	nt	nt	nt	i	nt	nt
COCCCn1c(SCCc2ccccc2)nc2cc(OC)c(OC)cc2c1=N	i	i	i	i	83.4	i
Cc1ccc(SCCC(=O)Nc2ccccc2C(=O)NC(C)C)cc1	i	i	i	i	i	14.3
O=C(COc1ccc(-c2nnco2)cc1)Nc1cc([N+](=O)[O-])ccc1F	i	i	i	i	i	i
COc1cccc(NC(=O)CN(C)C(=O)c2cn(-c3ccccc3)nc2-c2cccnc2)c1	i	i	i	i	i	i
O=S1(=O)CC(N2CCN(c3ccccn3)CC2)CN1C1CCCCC1 (stereo unspecified)	nt	nt	nt	i	nt	nt
CCCC(=O)NC(c1ccco1)c1cc([N+](=O)[O-])c2cccnc2c1O (stereo unspecified)	i	i	i	i	77.4	i
CCCCOC(=O)Nc1ccc(S(=O)(=O)Nc2nc(C)cc(C)n2)cc1	nt	i	i	i	nt	i
COCCCNC(=S)N/N=C/c1ccc(O)cc1O	i	i	i	i	i	i
CC(CN1CCCCC1)OC(=O)COc1ccc(Br)cc1 (stereo unspecified)	i	i	i	i	i	i
CCC(C)(C)n1nnnc1C(c1cc2cc(C)ccc2[nH]c1=O)N1CCCC1 (stereo unspecified)	i	i	i	i	i	i
CCNC(=S)N/N=C(\C)c1ccc(N2CCOCC2)cc1	i	i	i	i	i	i
COCCCN=Cc1c(C)[nH]n(-c2ccc(Br)c(C)c2)c1=O	i	i	nt	i	i	66
Clc1cccc(N/N=C/c2ccncc2)c1	i	i	i	i	i	20
Cc1ccc(O)c(-c2cc(-c3cccc(F)c3)n[nH]2)c1	i	i	i	i	i	12.2
CC(C)(C)OC(=O)N1CCC(C(=O)Nc2ccc(C(=O)NC3CC3)cc2)CC1	i	nt	nt	i	nt	i
CC(C)(C)C(=O)NC(Nc1cccc2cccnc12)C(Cl)(Cl)Cl (stereo unspecified)	i	i	78	i	nt	i
CC(=NCc1cccc(Cl)c1)c1nc(-c2ccco2)oc1O	i	i	i	i	100	i
CC(C(=O)NCc1cccc(Cl)c1)N1C(=O)c2ccccc2C1=O (stereo unspecified)	i	i	i	i	i	i
N#Cc1cccc(NC(=O)NCCc2c[nH]c3ccccc23)c1	i	i	i	i	i	11
SMILES	Gli-Sufu block	Mdm2 MdmX PPI	Beta cell apopt	MPTP block	CSC inhib	GRIN3A LBD mod
CCO/N=C(\C)c1c(O)cc(C(C)C)n(-c2ccccc2)c1=O	i	i	i	i	i	i
Nc1ccccc1N=Nc1ccccc1N	i	i	i	i	i	23
COC(=O)c1ccc(/C=C/c2c(-c3ccc(OC)cc3)oc3ccccc23)cc1	i	i	i	i	109	i
COc1cc(/C=C(/C(=O)c2cccs2)c2nc3ccccc3[nH]2)ccc1O	i	i	83.2	i	i	i
Cc1ccc2[nH]c3c(c2c1)CCc1cn[nH]c1-3	i	i	i	i	i	28
CSCCC(Nc1ncnc2ccc(Br)cc12)C(=O)O (stereo unspecified)	i	i	i	i	i	i
COc1cc(/C=C2\SC(=S)N(NC(=O)c3ccccc3O)C2=O)ccc1O	i	i	i	i	i	10.6
CCOC(=O)Cc1c(Sc2ccccc2)c2ccccc2n1C	i	i	i	i	i	12
COc1ccc(-c2ncccc2OC(=O)C23CC4CC(CC(C4)C2)C3)cc1	i	i	i	i	i	16
CC(=O)c1oc2ccccc2c1NC(=O)CN1CCCCC1	i	i	i	i	i	i
CCOC(=O)C1CCN(S(=O)(=O)c2ccc3c(c2)CC(=O)N3C)CC1	i	i	i	i	i	i
CCOC(Cn1c(SCc2cc(C(C)=O)ccc2OC)nc2ccccc2c1=O)OCC	i	i	i	i	i	13.0
CC(=O)Nc1ccc(NC(=O)Nc2cccc(Cl)c2)cc1	i	i	i	i	i	34
O=C(Nc1ccccc1Sc1ccccc1)c1ccc(F)cc1	i	i	i	i	i	18.8
CCOc1ccc(C(=O)Nc2cc(NC(=O)c3ccc(OCC)c(Cl)c3)cc(C(=O)O)c2)cc1Cl	i	i	nt	i	nt	23
COc1ccc(-c2csc(NC(=O)c3c(OC)cccc3OC)n2)cc1	i	i	i	i	i	i
CCOc1ccc(NC(=O)Nc2ccc(Cc3ccncc3)cc2)cc1	i	i	i	i	80	i
COCCOc1ccc(C(F)(F)F)cc1NC(=O)c1ccc(F)cc1	i	i	i	i	i	i
COC(=O)c1cc(NS(=O)(=O)c2ccc(N3CCC(C)CC3)c([N+](=O)[O-])c2)cc(C(=O)OC)c1	i	i	nt	i	nt	18
O=C(CCN1C(=O)C2CC=C(Cl)CC2C1=O)Nc1ccccc1O (stereo unspecified)	i	i	i	i	i	10.8
O=C(CCN1C(=O)c2ccccc2S1(=O)=O)Nc1ccc2c(c1)OCCO2	i	i	i	i	i	i
COc1ccc(C(=O)NC(=S)Nc2cccc(S(=O)(=O)N3CCOCC3)c2)cc1	i	i	i	i	i	i
Cc1ccc2c(Cl)c(C(=O)NC3CC3)sc2c1	i	i	i	i	i	i
CCOc1ccc(NC(=O)[C@@H]2CCC(=O)N2C2OC(=O)c3ccccc32)cc1 (stereo partly specified)	i	i	i	i	i	i
CCc1ccc(-c2cc(C)no2)cc1S(=O)(=O)Nc1cc(C)on1	i	i	i	i	i	31
COc1cccc(/C=N/NC(=O)C[n+]2ccccc2)c1O	i	i	i	i	i	i
Cc1cccc(C)c1-n1nnnc1C1(C)CCC(=O)N1CCc1ccc(O)cc1 (stereo unspecified)	nt	nt	nt	i	nt	nt
COC(=O)c1sc2ccccc2c1-n1cccc1C(=O)C(=O)Nc1ccc(Cl)cc1	i	i	i	i	i	i
